# From PubChem BioAssay (EPA / NIEHS)
# Values joined by “and” are separate entries in the source; they are usually repeats but may differ in a detail not shown here. Equal values may be shown once. Inconclusive results are not listed. A structure can be active in one record and inactive in another. Active and inactive are the calls of the source. Rule for the calls: active = hit-call score of the fitted dose curve at least 0.9, where 1 is the maximum; inconclusive = response in the unintended direction; inactive = score below 0.9.
# Target: Cellular tumor antigen p53 (Homo sapiens) (UniProt P04637)
# Sequence (P04637 whole entry, looked up): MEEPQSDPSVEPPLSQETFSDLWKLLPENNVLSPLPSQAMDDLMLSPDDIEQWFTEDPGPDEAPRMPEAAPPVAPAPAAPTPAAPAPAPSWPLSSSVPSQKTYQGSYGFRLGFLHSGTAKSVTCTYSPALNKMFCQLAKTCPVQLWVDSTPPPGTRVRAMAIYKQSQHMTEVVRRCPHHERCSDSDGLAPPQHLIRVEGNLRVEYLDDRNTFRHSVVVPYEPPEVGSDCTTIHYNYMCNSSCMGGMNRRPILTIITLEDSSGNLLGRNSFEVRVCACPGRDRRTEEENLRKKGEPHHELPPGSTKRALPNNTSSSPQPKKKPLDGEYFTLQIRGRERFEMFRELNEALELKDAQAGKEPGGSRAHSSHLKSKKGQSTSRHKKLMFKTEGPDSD
# Experiment: TOX21_p53_BLA_p3_ratio: Tox21 HCT-116 p53 Agonism Beta-lactamase Assay, Ratio, Phase 3 (AID 2283596)
# Description: TOX21_p53_BLA_p3 is a cell-based, single-readout assay that uses HCT116, a human intestinal cell line, […] in a 1536-well plate.TOX21_p53_BLA_p3_ratio is an assay readout measuring reporter gene via receptor activity and designed using inducible reporter (beta lactamase induction) detected with GAL4 b-lactamase reporter gene. The signal is derived from the ratio of cleaved (ch2) to uncleaved (ch1) reporter gene substrate used as the measure of target activity.Data from the assay component TOX21_p53_BLA_p3_ratio was analyzed into 1 assay endpoint. This assay endpoint, TOX21_p53_BLA_p3_ratio, was analyzed in the positive analysis fitting direction relative to DMSO as the negative control and baseline of activity. Using a type of inducible reporter, gain-of-signal activity can be used to understand changes in the reporter gene as they relate to the gene TP53. Furthermore, this assay endpoint can be referred to as a primary readout, because this assay has produced multiple assay endpoints where this ratio serves a reporter gene function to understand target activity. To generalize the intended target to other relatable targets, this assay endpoint is annotated to the DNA binding intended target family, where the subfamily is tumor suppressor.
# Thawing Method: Place 14 mL of pre-warmed thaw medium into a 15 mL of conical tub. Remove the vial of cells to be thawed from liquid nitrogen and thaw rapidly by placing at 37C in a water bath with gentle agitation for 1-2 minutes. Decontaminate the vial by wiping with 70% ethanol before opening in a biological safety cabinet. Transfer the vial contents drop-wise into 14 mL of thaw medium in a sterile 15-mL conical tub. Centrifuge cells at 900 rpm for 4 minutes and resuspend in thaw medium. Transfer contents to the T75 tissue culture flask containing Thaw Medium and place flask in a humidified 37C/5% CO2 incubator. Switch to growth medium at first passage.Propagation Method: Aspirate medium, rinse once in DPBS, add 0.25% Trypsin/EDTA and swirl to coat the cell evenly. Add an equal volume of Growth Medium to inactivate Trypsin after 2-3 minutes incubation at 37C. Centrifuge cells at 900 rpm for 4 minutes and resuspend in growth medium. Cell should be passage or fed at least twice a week.Assay Protocol: Harvest cells from culture in growth medium and resuspend in assay medium. 2.2 Dispense 4000 cells/5 uL/well into 1536-well black/clear bottom plates using a Multidrop dispenser. After the cells were incubated at 37C for 5 hours, 23 nL of compounds dissolved in DMSO were transferred to the assay plate by a PinTool resulting in a 217-fold dilution. Incubate the plates for 16 hours at 37C, 5% CO2. Add 1 uL of 6X LiveBLAzer FRET B/G (CCF4-AM) Substrate Mixture to each well using a BioRAPTR dispenser and incubate the plates at room temperature for 2 hours. Measure fluorescence intensity at 460 and 530 nm emission and 405 nm excitation by an Envision detector. Data is expressed as the ratio of 460nm/530nm emissions. Add 4 uL of Cell-titer Glo to each well using BioRAPTR and incubate the plates at room temperature for 2 hours. Measure fluorescence intensity by a VewLux plate reader.
Structure (SMILES),outcome,AC50
CCOP(=S)(OCC)Oc1nc(Cl)n(C(C)C)n1,inactive,–
C=C(C)CN(CC)c1c([N+](=O)[O-])cc(C(F)(F)F)cc1[N+](=O)[O-],inactive,–
C=CCOC(=O)C(C)(C)OC(=O)c1cc(-n2c(=O)cc(C(F)(F)F)n(C)c2=O)ccc1Cl,inactive,–
CCCCC(O)(Cn1cncn1)c1ccc(Cl)cc1Cl (stereo not given),inactive,–
O=C1C2CC=CCC2C(=O)N1SC(Cl)(Cl)Cl (stereo not given),inactive,77.7 µM (active) and 6.5 µM (active)
N#Cc1c(Cl)cccc1Cl,inactive,–
COc1cc(Cl)c(OC)cc1Cl,inactive,–
CNC(=O)Oc1cccc2ccccc12,inactive,–
CC(C)Nc1nc(Cl)nc(NC(C)C)n1,inactive,–
CCOP(=O)(OCC)Oc1nc(Cl)c(Cl)cc1Cl,inactive,–
CC(C)Oc1cccc(NC(=O)c2ccccc2C(F)(F)F)c1,inactive,–
CCCC(=NOCC)C1=C(O)CC(CC(C)SCC)CC1=O (stereo not given),inactive,–
CC1(C)C(C(=O)OC(C#N)c2cccc(Oc3ccccc3)c2)C1(C)C (stereo not given),inactive,–
COc1ccc(-c2ccccc2)cc1NNC(=O)OC(C)C,inactive,–
COC(=O)NS(=O)(=O)c1ccc(N)cc1,inactive,–
OC(c1ccc(Cl)cc1)(c1ccc(Cl)cc1)C(Cl)(Cl)Cl,–,49.6 µM (active)
CCCCOCN(C(=O)CCl)c1c(CC)cccc1CC,inactive,–
Nc1cnn(-c2ccccc2)c(=O)c1Cl,inactive,–
COP(=S)(OC)Oc1ccc([N+](=O)[O-])c(C)c1,inactive,–
CCOc1nc(F)cc2nc(S(=O)(=O)Nc3c(Cl)cccc3Cl)nn12,inactive,–

Structure (SMILES),outcome,AC50
CO/N=C(/C1=NOCCO1)c1ccccc1Oc1ncnc(Oc2ccccc2Cl)c1F,inactive,–
COC(=O)c1c(C(F)F)nc(C(F)(F)F)c(C2=NCCS2)c1CC(C)C,inactive,–
COc1cc(OC)nc(NC(=O)NS(=O)(=O)c2ncccc2OCC(F)(F)F)n1,inactive,–
Cc1c(COC(=O)[C@@H]2[C@H](/C=C(\Cl)C(F)(F)F)C2(C)C)cccc1-c1ccccc1,inactive,–
COCC(C)N(C(=O)CCl)c1c(C)csc1C (stereo not given),inactive,–
O=C(Nc1ccccc1-c1ccc(Cl)cc1)c1cccnc1Cl,inactive,–
CNC(=O)N(C)c1nnc(C(C)(C)C)s1,inactive,–
CC(C)(C)C(=O)C(Oc1ccc(Cl)cc1)n1cncn1 (stereo not given),inactive,–
O=P(O)(O)CCCl,inactive,–
Cn1c(-c2ccccc2)cc(-c2ccccc2)[n+]1C,inactive,–
CN=C=S,inactive,–
CC(C)N1C(=O)c2ccccc2NS1(=O)=O,inactive,–
COC(=O)N(C(=O)N1CO[C@@]2(C(=O)OC)Cc3cc(Cl)ccc3C2=N1)c1ccc(OC(F)(F)F)cc1,inactive,–
N#CN=C1SCCN1Cc1ccc(Cl)nc1,inactive,–
CCN(CC)c1nc(C)cc(OP(=S)(OC)OC)n1,inactive,–
CC1(C)C(C=C(Cl)Cl)C1C(=O)OC(C#N)c1cccc(Oc2ccccc2)c1 (stereo not given),inactive,–
CCCCC(C#N)(Cn1cncn1)c1ccc(Cl)cc1 (stereo not given),inactive,–
COCC(=O)N(c1c(C)cccc1C)C(C)C(=O)OC (stereo not given),inactive,–
CC1(C)CON(Cc2ccccc2Cl)C1=O,inactive,–
